Results filed as inconclusive are left out. A number with no mark means an inactive call. Activity calls are given as the source filed them. Calls follow the shape of the dose curve; as a rule, active = well fitted curve in the direction sought with a large enough effect; inconclusive = small, poorly fitted or top-dose-only effect, or another doubt; inactive = no such curve, though single readings can be large; an effect the other way counts as inactive or inconclusive.

Assay [1] deals with MCC-13. Kind of assay: qHTS assay to identify novel small-molecules to repurpose for Merkel cell carcinoma treatment (AID 1296009). Also: nearly all actives have a fitted effect of over 60% in size. The note with it: MCC and control cell lines, CellTiter-Glo viability, 72 h; series mostly up to 46 µM. In short, it runs like this:
(§1)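 qHTS format: cells treated with library compounds in DMSO across 8 (NPC) or 11 (MIPE) concentrations. Readout after 72 hr at 37 degree celsius was CellTiter-Glo luminescence.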
In general terms: Quantitative high-throughput screening tests each substance at several concentrations.

Assay [2] has as its system MCC-26. The description is as above. Particulars: MCC and control cell lines, CellTiter-Glo viability, 72 h; series mostly up to 46 µM. Put shortly:
as §1
For orientation: Cellular ATP, detected with luciferase, serves as a proxy for viable cell number.

Assay [3] concerns MKL-1. Described as above. The note with it: MCC and control cell lines, CellTiter-Glo viability, 72 h; series mostly up to 46 µM. Put shortly: as §1
For assay [4], the system named is MKL-2. The description is as above. The note with it: MCC and control cell lines, CellTiter-Glo viability, 72 h; series mostly up to 46 µM. Put shortly:
as §1

Assay [5] concerns NIH3T3. The assay is described as above. The note with it: MCC and control cell lines, CellTiter-Glo viability, 72 h; at 44.8 µM (top of the series) unless noted. In short, it runs like this: as §1
Assay [6] concerns UISO. Described as above. The note with it: MCC and control cell lines, CellTiter-Glo viability, 72 h; series mostly up to 46 µM. Put shortly:
as §1

For assay [7], the system named is WaGa. The description is as above. The note with it: MCC and control cell lines, CellTiter-Glo viability, 72 h; series mostly up to 46 µM. Put shortly: as §1
Assay [8] concerns C33A. Kind of assay: Primary qHTS to identify gynecologic anti-cancer compounds using libraries of approved drugs and bioactive compounds (AID 1345084). Also: nearly all actives have a fitted effect of over 55% in size. Particulars: Gynecologic cancer cell panel viability, ATPlite luminescence, 48 h; series mostly up to 57.5 µM. Put shortly:
(§2)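 ATP-based viability (ATPlite), 1,000 cells/well, 16 h pre-incubation, 48 h compound at 37 C, 5% CO2, 15 min RT before read.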

The subject of assay [9] is CAOV3. The description is as above. The note with it: Gynecologic cancer cell panel viability, ATPlite luminescence, 48 h; series mostly up to 57.5 µM. In short, it runs like this:
as §2

The test system of assay [10] is CASKI. The description is as above. The note with it: Gynecologic cancer cell panel viability, ATPlite luminescence, 48 h; series mostly up to 57.5 µM. In short, it runs like this:
as §2

The test system of assay [11] is Es-2. The description is as above. The note with it: Gynecologic cancer cell panel viability, ATPlite luminescence, 48 h; series mostly up to 57.5 µM. Put shortly:
as §2

Assay [12] deals with HeLa. The assay is described as above. Particulars: Gynecologic cancer cell panel viability, ATPlite luminescence, 48 h; series mostly up to 57.5 µM. Put shortly:
as §2

Assay [13] relates to Hek293T. The assay is described as above. Particulars: Gynecologic cancer cell panel viability, ATPlite luminescence, 48 h, control line for the selectivity index; series mostly up to 57.5 µM. In short, it runs like this:
as §2

For assay [14], the system named is JEG-3. The description is as above. The note with it: Gynecologic cancer cell panel viability, ATPlite luminescence, 48 h; series mostly up to 57.5 µM. Put shortly:
as §2

Assay [15] concerns OV90. The assay is described as above. Particulars: Gynecologic cancer cell panel viability, ATPlite luminescence, 48 h; series mostly up to 57.5 µM. Put shortly:
as §2

Assay [16] concerns PA-1. Described as above. The note with it: Gynecologic cancer cell panel viability, ATPlite luminescence, 48 h; series mostly up to 57.5 µM. Put shortly: as §2
Assay [17] deals with SKOV3. Described as above. Particulars: Gynecologic cancer cell panel viability, ATPlite luminescence, 48 h; series mostly up to 57.5 µM. Put shortly:
as §2

In assay [18] the test system is Tov-21-G. The description is as above. The note with it: Gynecologic cancer cell panel viability, ATPlite luminescence, 48 h; series mostly up to 57.5 µM. In short, it runs like this: as §2
Assay [19] has as its system Tov112D. Described as above. Particulars: Gynecologic cancer cell panel viability, ATPlite luminescence, 48 h; series mostly up to 57.5 µM. Put shortly:
as §2

The nature of assay [20]: Drug repurposing screens with cells derived from glioblastoma tumor samples (AID 1345199). Also: nearly all actives have a fitted effect of over 40% in size. Also: potency is read from the fitted curve at half-maximal effect. Particulars: GBM patient neurospheres viability, ATP luminescence, 48 h. In short, it runs like this:
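Four patient lines of CD133+ GBM neurospheres were screened at several concentrations; hits were retested in those lines plus three slower-growing GBM lines, using 48-hour treatment and ATP-based viability.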

The mark [21] stands for this setting: at 45.9 µM (top of the series), tumour line B.
Setting [22] is: at 45.9 µM (top of the series), tumour line D.
Setting [23] is: at 46.1 µM (top of the series), tumour line C.
Setting [24] is: at 46 µM (top of the series), tumour line A.
% is scaled to controls: 0 for no effect and ±100 for the full control effect.

Turning to `CC(C)(C)NCC(O)COc1ccc(NC(=O)NC2CCCCC2)cc1` (stereo not given), the Potency entry in assay [1], in [2], in assay [3], in [4], in assay [6] and in assay [7] was “inactive” each time. Further, the Potency result in assay [8], in assay [9], in assay [10], in assay [11], in assay [12] and in assay [13] was “inactive” each time. For the same compound, the Potency result in assay [14], in assay [15], in [16], in assay [17], in [18] and in assay [19] was “inactive” throughout. Further, the compound was called inactive in assay [5]. Moreover, the activity, negative = cell killing in assay [20] (setting [21]) was -25.7%. For the same compound, in assay [20] (tumour line A), the Potency is 31.6 µM (active).

As to `Nc1nc2c(ncn2CCC(CO)CO)c(=O)[nH]1`, the Potency entry in assay [1], in assay [2], in assay [3], in assay [4], in assay [6] and in [7] was “inactive” each time. The Potency entry in assay [8], in assay [9], in assay [10], in [11], in assay [12] and in assay [13] was “inactive” each time. Also, the Potency entry in [14], in [15], in assay [16], in assay [17], in [18] and in assay [19] was “inactive” each time. Besides, the result in assay [5] was inactive. The activity, negative = cell killing in assay [20] (setting [21]) is -8.7%; in assay [20] (setting [22]), 3.63%; in assay [20] (setting [23]), -21.6%.

On to `CCCCC/C(C=O)=C\c1ccccc1`, for which the Potency result in assay [1], in assay [2], in [3], in assay [4], in [6] and in [7] was “inactive” in each case. The Potency result in assay [8], in assay [9], in assay [10], in assay [11], in [12] and in [13] was “inactive” each time. In addition, the Potency result in [14], in [15], in assay [16], in assay [17], in assay [18] and in assay [19] was “inactive” in each case. The compound was called inactive in assay [5]. Moreover, the activity, negative = cell killing in assay [20] (setting [21]) was -2.87%; in [20] (setting [22]), -16.9%; in assay [20] (setting [24]), -24.2%; in assay [20] (setting [23]), -7.86%.

On to `CC(O)CN(CCN(CC(C)O)CC(C)O)CC(C)O` (stereo not given), for which the Potency entry in [1], in [2], in assay [3], in [4], in [6] and in assay [7] was “inactive” each time. Further, the Potency entry in assay [8], in assay [10], in assay [11], in assay [12], in [13] and in assay [14] was “inactive” each time. The Potency result in assay [15], in [16], in assay [17], in assay [18] and in [19] was “inactive” throughout. Further, the call in assay [5] was inactive. Also, the activity, negative = cell killing in assay [20] (setting [21]) is -16.3%; in assay [20] (setting [22]), 3.18%; in assay [20] (setting [24]), -27.7%.

With `O=c1cc[nH]c(=O)[nH]1`, the Potency result in assay [1], in [2], in assay [3], in assay [4], in assay [6] and in [7] was “inactive” each time. Moreover, the Potency result in [8], in [9], in assay [10], in [11], in assay [12] and in assay [13] was “inactive” in each case. The Potency result in [14], in assay [15], in assay [16], in [17], in [18] and in assay [19] was “inactive” each time. In addition, the result in [5] was inactive. For the same compound, the activity, negative = cell killing in [20] (setting [21]) was -1.25%; in assay [20] (setting [22]), -13.5%; in assay [20] (setting [24]), -25.6%; in assay [20] (setting [23]), -13%.
